Assay results as given in PubChem BioAssay (Tox21).
Results filed as inconclusive are left out. Active and inactive are the calls of the source. Unless noted, calls come from the whole dose curve.

Experiments:
[1] = Nuclear factor erythroid 2-related factor 2/antioxidant responsive element (Nrf2/ARE) small molecule agonists: qHTS cell viability counter screen in human keratinocytes (AID 1919968; active = well fitted curve in the direction sought with a large enough effect in the repeat runs; an effect the other way counts as inactive or inconclusive; note: nearly all actives have a fitted effect of over 55% in size; note: potency is the fitted concentration of half-maximal effect)
Procedure, shortened: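 Seed 1,500 KeratinoSens cells per well, then incubate 5 h at 37 C/5% CO2. Add compounds in DMSO and incubate 23 h. Add CellTiter-Fluor, wait 1 h and read fluorescence.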

[2] = Nuclear factor erythroid 2-related factor 2/antioxidant responsive element (Nrf2/ARE) small molecule agonists: luciferase reporter gene qHTS assay in human keratinocytes (AID 1919969); note: nearly all actives have a fitted effect of over 35% in size; note: potency is the fitted concentration of half-maximal effect
[3] = molecular target: Gonadotropin-releasing hormone receptor (Homo sapiens) (UniProt P30968); assay: Human gonadotropin-releasing hormone receptor (GnRHR) small molecule agonists, calcium flux assay in GnRHR-HEK293 cells (AID 1920063); note: nearly all actives have a fitted effect of over 35% in size
Procedure, shortened: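 Cells: HEK293 stably expressing human GnRHR. Steps: overnight (18 h) culture, 1 h calcium dye loading at 37 C, compound addition, kinetic fluorescence read at 480/540 nm. Each compound tested at 15 concentrations in triplicate.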

[4] = molecular target: KiSS-1 receptor (Homo sapiens) (UniProt Q969F8); assay: Human kisspeptin (KISS1R) small molecule agonists, calcium flux assay in KISS1R-HEK293 cells (AID 1920064; active = well fitted curve in the direction sought with a large enough effect in the repeat runs; an effect the other way counts as inactive or inconclusive)
Procedure, shortened: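 Cells plated and incubated 18 h; dye added, 1 h at 37 C; compounds in DMSO pinned in; signal read at 480/540 nm every second for 3 min. Each compound tested at 15 concentrations in triplicate.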

[5] = G protein-coupled receptor (GPCR) small molecule agonists, calcium flux assay: HEK293 wild type cell line counter screen (AID 1920065)
Procedure, shortened: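 Counter-screen of the Tox21 10K library for non-specific calcium release: dye-loaded cells received compounds in DMSO and were monitored by kinetic fluorescence (480/540 nm, 3 min). Fifteen concentrations, run in triplicate.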

[6] = p53 small molecule agonists, cell-based qHTS assay with human liver microsomes: qHTS cell viability counter screen (AID 1963579); note: nearly all actives have a fitted effect of over 45% in size
Procedure, shortened: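 In this multiplexed counter screen, the reporter plates were subsequently treated with CellTiter-Glo so that cell viability, reflected by luminescence, could be recorded for p53RE-bla cells dosed 16 h with compounds under microsomal activation (HLM and NADPH).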

[7] = p53 small molecule agonists, cell-based qHTS assay with rat liver microsomes: qHTS cell viability counter screen (AID 1963580); note: nearly all actives have a fitted effect of over 45% in size
Procedure, shortened: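 Intracellular ATP, by CellTiter-Glo luminescence, defines viability. HCT-116 p53RE-bla cells, 4,000 per well, were compound-treated in the presence of rat liver microsomes and NADPH for 16 h at 37 C.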

[8] = p53 small molecule agonists, cell-based qHTS assay: qHTS cell viability counter screen (AID 1963581); note: nearly all actives have a fitted effect of over 45% in size
Procedure, shortened: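 Cells: HCT-116 with p53 response element-driven beta-lactamase. Treatment: 16 h, 37 C, compounds in DMSO. Read: CellTiter-Glo luminescence after 30 min RT.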

[9] = molecular target: 5-hydroxytryptamine receptor 2A (Homo sapiens) (UniProt P28223); assay: 5-hydroxytryptamine receptor 2A (HTR2A) small molecule antagonists, cell-based qHTS assay (AID 1963586); note: nearly all actives have a fitted effect of over 45% in size
Procedure, shortened: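 Antagonist-mode intracellular calcium assay: DOI (4 nM) added after 5 min compound pre-incubation at room temperature to dye-loaded HTR2A-CHO cells. Fluorescence followed for 3 min, sampled every second.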

[10] = molecular target: 5-hydroxytryptamine receptor 2A (Homo sapiens) (UniProt P28223); assay: 5-hydroxytryptamine receptor 2A (HTR2A) small molecule agonists, cell-based qHTS assay (AID 1963587); note: nearly all actives have a fitted effect of over 30% in size
Procedure, shortened: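 Kinetic calcium-flux fluorescence (2 min, 1 sec intervals) after compound addition in agonist mode. HTR2A-CHO cells were cultured 18 h, then dye-loaded 1 h at 37 C.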

[11] = molecular target: Muscarinic acetylcholine receptor M1 (Homo sapiens) (UniProt P11229); assay: Cholinergic receptor muscarinic 1 (CHRM1) small molecule antagonists, cell-based qHTS assay (AID 1963588); note: nearly all actives have a fitted effect of over 40% in size
Procedure, shortened: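 CHRM1-CHO calcium-flux assay, antagonist mode. Cells were seeded 18 h, dye-loaded 1 h at 37 C and given compound for 5 min at RT, then acetylcholine was added at 50nM. FDSS fluorescence was read 3 min; 15 concentrations, three runs.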

[12] = molecular target: Muscarinic acetylcholine receptor M1 (Homo sapiens) (UniProt P11229); assay: Cholinergic receptor muscarinic 1 (CHRM1) small molecule agonists, cell-based qHTS assay (AID 1963589); note: nearly all actives have a fitted effect of over 35% in size
Procedure, shortened: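 Agonist-mode qHTS in CHO cells stably carrying human muscarinic M1. Intracellular calcium is tracked by fluorescence every second after compound transfer; each compound runs at 15 concentrations in three independent runs.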

[13] = cAMP Responsive Elements (CRE) small molecule agonists, cell-based qHTS assay (AID 1963590)
Procedure, shortened: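 Agonist mode qHTS in CRE-bla HEK 293T cells: compounds dosed from DMSO for 3 h at 37 C/5% CO2, followed by LiveBLAzer B/G FRET substrate for 2 h at room temperature.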

[14] = cAMP Responsive Elements (CRE) small molecule antagonists, cell-based qHTS assay (AID 1963591; active = well fitted inhibition curve with a large enough effect in the signal ratio in the repeat runs, not every such curve was filed as active; the % refers to the signal ratio)
Procedure, shortened: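 Antagonist mode: test compounds are co-incubated with the adenylyl cyclase activator NKH477 (0.25 uM final) on CRE-bla HEK293T cells for 3 h at 37 °C, followed by LiveBLAzer substrate loading.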

[15] = molecular target: Beta-2 adrenergic receptor (Homo sapiens) (UniProt P07550); assay: Adrenergic beta2 receptor (ADRB2) small molecule antagonists, cell-based qHTS assay (AID 1963592); note: series mostly up to about 92 µM; nearly all actives have a fitted effect of over 50% in size
Procedure, shortened: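 Cells (CHO, stable ADRB2 overexpression) incubated 18-20hr at 37C; compounds added from DMSO; agonist mix (1nM isoproterenol, 100uM IBMX, 25uM Ro-20-1724) added; 0.5hr RT; d2-cAMP and anti-cAMP-cryptate added; 1hr RT; 665/615 nm read.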

[16] = molecular target: D(2) dopamine receptor (Homo sapiens) (UniProt P14416); assay: Dopamine D2 receptor (DRD2) small molecule agonists, cell-based qHTS assay (AID 1963594); note: nearly all actives have a fitted effect of over 35% in size; note: potency is the fitted concentration of half-maximal effect
Procedure, shortened: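 cAMP accumulation in DRD2-HEK293 cells measured by HTRF after 1 h detection; compounds added 10 min before NKH477 (200nM […]) forskolin-analogue stimulation, 30 min at room temperature, with Ro20-1724 present at 0.1 mM final.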

[17] = molecular target: D(2) dopamine receptor (Homo sapiens) (UniProt P14416); assay: Dopamine D2 receptor (DRD2) small molecule antagonists, cell-based qHTS assay (AID 1963595; active = well fitted inhibition curve with a large enough effect in the signal ratio in the repeat runs, with a control signal flat; the % refers to the signal ratio)
Procedure, shortened: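 Antagonist mode in DRD2-HEK293 cells: after compound addition with 0.1 mM Ro20-1724, cells received quinpirole (12 nM) and NKH477 (200 nM) for 30 min at room temperature; HTRF cAMP read after 1 h detection.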

[18] = molecular target: Beta-2 adrenergic receptor (Homo sapiens) (UniProt P07550); assay: Adrenergic beta2 receptor (ADRB2) small molecule agonists, cell-based qHTS assay (AID 1963593);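 note: CHO cells stably overexpressing human ADRB2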
Procedure, shortened: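 CHO cells stably over-expressing ADRB2 were plated overnight at 37C, then dosed with compounds plus a stimulation mix containing 100uM IBMX and 25uM Ro-20-1724 for 0.5hr at room temperature. cAMP was measured by HTRF competition, 1hr.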

[19] = p53 small molecule agonists, cell-based qHTS assay (AID 1963582; active = well fitted activation curve with a large enough effect in the signal ratio in the repeat runs, not every such curve was filed as active; the % refers to the signal ratio)
Procedure, shortened: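 Quantitative HTS in p53RE-bla cells: after a 5 h settling period, compounds delivered in DMSO were left on cells for 16 h at 37 C, and reporter induction was measured as fluorescence following 2 h substrate loading.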

Measured: Potency

Sequence of 5-hydroxytryptamine receptor 2A (Homo sapiens) (P28223 whole entry, looked up): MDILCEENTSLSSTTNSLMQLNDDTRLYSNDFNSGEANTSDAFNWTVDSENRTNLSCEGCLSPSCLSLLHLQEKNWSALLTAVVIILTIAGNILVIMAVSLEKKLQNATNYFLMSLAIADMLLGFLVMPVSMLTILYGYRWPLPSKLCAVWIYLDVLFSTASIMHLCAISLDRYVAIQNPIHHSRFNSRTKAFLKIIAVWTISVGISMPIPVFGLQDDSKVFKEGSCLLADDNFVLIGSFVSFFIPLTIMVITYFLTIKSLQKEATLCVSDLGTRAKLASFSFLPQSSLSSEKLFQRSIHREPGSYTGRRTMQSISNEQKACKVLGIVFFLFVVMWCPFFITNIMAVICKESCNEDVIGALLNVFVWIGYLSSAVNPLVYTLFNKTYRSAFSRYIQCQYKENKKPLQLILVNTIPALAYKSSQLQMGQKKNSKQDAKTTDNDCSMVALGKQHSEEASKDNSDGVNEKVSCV
Sequence of Muscarinic acetylcholine receptor M1 (Homo sapiens) (P11229 whole entry, looked up): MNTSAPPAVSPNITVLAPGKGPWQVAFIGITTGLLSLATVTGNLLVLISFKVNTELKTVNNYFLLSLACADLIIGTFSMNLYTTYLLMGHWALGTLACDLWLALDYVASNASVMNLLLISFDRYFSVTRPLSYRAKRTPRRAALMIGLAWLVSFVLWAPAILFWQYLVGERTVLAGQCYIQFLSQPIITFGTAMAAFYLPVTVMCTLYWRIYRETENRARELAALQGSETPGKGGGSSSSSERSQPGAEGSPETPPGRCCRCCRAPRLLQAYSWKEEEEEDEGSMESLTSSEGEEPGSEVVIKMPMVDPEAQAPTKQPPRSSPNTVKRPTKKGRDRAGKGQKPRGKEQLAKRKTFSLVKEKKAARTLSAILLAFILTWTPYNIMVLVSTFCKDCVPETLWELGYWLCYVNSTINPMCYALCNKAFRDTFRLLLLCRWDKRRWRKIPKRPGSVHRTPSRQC
Sequence of Beta-2 adrenergic receptor (Homo sapiens) (P07550 whole entry, looked up): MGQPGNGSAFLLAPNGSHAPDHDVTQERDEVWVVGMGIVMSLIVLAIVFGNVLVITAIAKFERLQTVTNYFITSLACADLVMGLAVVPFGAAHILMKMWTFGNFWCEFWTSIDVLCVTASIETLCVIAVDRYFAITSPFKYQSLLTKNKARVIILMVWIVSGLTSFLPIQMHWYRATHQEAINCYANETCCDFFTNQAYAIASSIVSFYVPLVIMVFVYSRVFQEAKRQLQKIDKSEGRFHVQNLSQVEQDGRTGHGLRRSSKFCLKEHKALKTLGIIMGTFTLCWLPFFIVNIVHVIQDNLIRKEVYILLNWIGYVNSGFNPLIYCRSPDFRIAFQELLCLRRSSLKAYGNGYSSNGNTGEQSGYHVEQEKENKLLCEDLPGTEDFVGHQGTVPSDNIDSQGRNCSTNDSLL
Sequence of Gonadotropin-releasing hormone receptor (Homo sapiens) (P30968 whole entry, looked up): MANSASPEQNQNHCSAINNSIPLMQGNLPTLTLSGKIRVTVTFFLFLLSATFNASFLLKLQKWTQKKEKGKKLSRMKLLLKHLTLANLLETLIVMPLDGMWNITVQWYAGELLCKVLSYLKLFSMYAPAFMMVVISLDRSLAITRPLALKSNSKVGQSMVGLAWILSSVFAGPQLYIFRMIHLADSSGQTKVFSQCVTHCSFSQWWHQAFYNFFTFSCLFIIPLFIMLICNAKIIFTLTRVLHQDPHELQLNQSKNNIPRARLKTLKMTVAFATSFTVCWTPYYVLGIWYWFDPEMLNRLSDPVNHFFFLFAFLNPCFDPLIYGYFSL
Sequence of KiSS-1 receptor (Homo sapiens) (Q969F8 whole entry, looked up): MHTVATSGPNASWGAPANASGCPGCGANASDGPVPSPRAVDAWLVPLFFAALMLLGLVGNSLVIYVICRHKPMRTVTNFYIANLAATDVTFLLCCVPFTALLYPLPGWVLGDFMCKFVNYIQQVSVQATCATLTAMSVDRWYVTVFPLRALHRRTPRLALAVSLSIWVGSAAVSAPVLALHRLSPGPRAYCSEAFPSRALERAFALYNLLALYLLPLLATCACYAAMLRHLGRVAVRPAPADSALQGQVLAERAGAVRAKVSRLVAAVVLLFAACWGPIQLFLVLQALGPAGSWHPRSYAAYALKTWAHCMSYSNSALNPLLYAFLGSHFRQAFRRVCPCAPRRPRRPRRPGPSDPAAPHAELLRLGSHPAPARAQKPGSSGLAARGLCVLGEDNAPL
Sequence of D(2) dopamine receptor (Homo sapiens) (P14416 whole entry, looked up): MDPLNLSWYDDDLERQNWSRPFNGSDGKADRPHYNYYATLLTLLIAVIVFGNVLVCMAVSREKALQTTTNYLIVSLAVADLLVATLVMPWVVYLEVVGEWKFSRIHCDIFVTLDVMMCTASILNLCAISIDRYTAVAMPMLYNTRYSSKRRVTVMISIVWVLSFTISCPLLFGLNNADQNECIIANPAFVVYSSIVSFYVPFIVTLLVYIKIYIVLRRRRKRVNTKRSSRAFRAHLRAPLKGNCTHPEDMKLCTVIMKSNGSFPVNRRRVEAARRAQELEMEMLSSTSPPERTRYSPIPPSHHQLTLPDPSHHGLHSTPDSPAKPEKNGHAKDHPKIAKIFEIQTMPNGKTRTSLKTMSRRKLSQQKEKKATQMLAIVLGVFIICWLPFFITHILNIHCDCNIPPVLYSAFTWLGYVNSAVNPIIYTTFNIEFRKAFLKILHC

Clc1cccc2ccccc12
inactive: [1] | [2] | [3] | [4] | [5] | [6] | [7] | [8] | [9] | [10] | [11] | [12] | [13] | [14] | [15] | [16] | [17]

CCCCN(CCCC)C(=S)[S-].CCCCN(CCCC)C(=S)[S-].[Ni+2]
inactive: [3] | [4] | [5] | [6] | [7] | [8] | [9] | [10] | [11] | [12] | [13] | [14] | [15] | [18] | [16] | [17]
active: [1] 8.42 µM | [2] 2.99 µM

O=C(O)C(O)C(O)C(=O)O (stereo not drawn)
inactive: [1] | [2] | [3] | [4] | [5] | [6] | [7] | [8] | [9] | [10] | [11] | [12] | [13] | [15] | [16] | [17]

O=C1NC(=O)C(=O)C(=O)N1
inactive: [1] | [2] | [3] | [4] | [5] | [6] | [7] | [8] | [9] | [10] | [11] | [12] | [13] | [14] | [15] | [18] | [17]

CCCSP(=S)(OCC)Oc1ccc(Cl)cc1Cl (stereo not drawn)
active: [2] 61.1 µM
inactive: [1] | [3] | [4] | [5] | [6] | [7] | [8] | [9] | [10] | [11] | [12] | [13] | [14] | [15] | [18] | [16] | [17]

CCC1(c2ccccc2)C(=O)N(COC)C(=O)N(COC)C1=O
active: [16] 10.6 µM
inactive: [1] | [2] | [3] | [4] | [5] | [6] | [7] | [8] | [9] | [10] | [11] | [12] | [13] | [14] | [15] | [17]

ClCc1ccccc1Cl
inactive: [1] | [2] | [3] | [4] | [5] | [6] | [7] | [8] | [9] | [10] | [11] | [12] | [13] | [14] | [15] | [18] | [16] | [17]

O=C(O)c1cccc(Cl)c1
inactive: [1] | [2] | [3] | [4] | [5] | [6] | [7] | [8] | [9] | [10] | [11] | [12] | [13] | [14] | [15] | [16] | [17]

Nc1cc2c3c(c1)C(c1ccccc1)=N[C@@H](NC(=O)c1cccnc1)C(=O)N3CC2
inactive: [1] | [2] | [3] | [4] | [5] | [6] | [7] | [8] | [9] | [10] | [11] | [12] | [13] | [15] | [18] | [16] | [17]

CCOP(=S)(OCC)Oc1cc(C)nc(N(CC)CC)n1
inactive: [1] | [2] | [3] | [4] | [5] | [6] | [7] | [8] | [19] | [10] | [11] | [12] | [15] | [18] | [16] | [17]

Fc1cccc(Cl)c1CCl
inactive: [1] | [2] | [3] | [4] | [5] | [6] | [7] | [8] | [9] | [10] | [11] | [12] | [13] | [14] | [15] | [17]

CCCCOP(=O)(O)OCCCC
inactive: [1] | [2] | [3] | [4] | [5] | [6] | [7] | [8] | [9] | [10] | [11] | [12] | [13] | [14] | [15] | [18] | [16] | [17]

O=S(=O)(O)F
inactive: [1] | [2] | [3] | [4] | [5] | [6] | [7] | [8] | [9] | [10] | [11] | [12] | [13] | [14] | [15] | [16] | [17]

CCCC[N+](=O)[O-]
inactive: [1] | [2] | [3] | [4] | [5] | [6] | [7] | [8] | [9] | [10] | [11] | [12] | [13] | [14] | [15] | [16] | [17]

CCn1cc[n+](C)c1 (tested in a mixture with another compound)
inactive: [1] | [2] | [3] | [4] | [5] | [6] | [7] | [8] | [9] | [10] | [11] | [12] | [13] | [14] | [15] | [18] | [16] | [17]

O=C(CBr)c1ccccc1
active: [2] 69 µM
inactive: [1] | [3] | [4] | [5] | [6] | [7] | [8] | [9] | [10] | [11] | [12] | [13] | [15] | [16] | [17]
